Source: PubChem BioAssay (NCATS)
Results filed as inconclusive are left out. Calls of active or inactive are those of the source. Unless noted, the call rests on the fitted dose curve; in most records, active means well fitted curve in the direction sought with a large enough effect; inconclusive means small, poorly fitted or top-dose-only effect, or another doubt; inactive means no such curve, though single readings can be large; an effect the other way counts as inactive or inconclusive.

Legend:
[1] = S16 Schwann cell PMP22 intronic element firefly luciferase assay (AID 624032); further: nearly all actives have a fitted effect of over 30% in size
Procedure, shortened: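 Rat S16 Schwann cells stably carrying firefly luciferase driven by a PMP22 intronic element, in 10% FBS, treated 24 h at 37 C. ONE-Glo luminescence normalized to PTC124 control and DMSO (0%); curves classed by r2, magnitude and activity.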

[2] = S16 Schwann cell PMP22 intronic element beta-lactamase assay (AID 624044; calls by dose curve; further: nearly all actives have a fitted effect of over 15% in size)
Procedure, shortened: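 Beta-lactamase reporter under a PMP22 intronic regulatory element in stable S16 rat Schwann cells; 24 h compound exposure. 460 nm blue signal normalized between DMSO (0%) and potassium clavulanate, with 535 nm FRET tracking viability; curves classed by r2 and response.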

[3] = system: ATS95; assay: qHTS profiling for inhibitors of Plasmodium falciparum proliferation (AID 504749); further: nearly all actives have a fitted effect of over 60% in size; conditions: P. falciparum in erythrocytes, SYBR Green DNA, 72 h; series mostly up to 12.8 µM
Procedure, shortened: (§1)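 SYBR Green fluorescence (ex 485 nm, em 535 nm) reports parasite DNA after 72 h compound exposure of infected red cells at 0.3% parasitemia, 2.5% hematocrit; signal normalized to 0.29 uM artemisinin and vehicle wells.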

[4] = system: CP201; assay: as above; conditions: P. falciparum in erythrocytes, SYBR Green DNA, 72 h; series mostly up to 12.8 µM
Procedure, shortened: as §1

[5] = system: CP237; assay: as above; conditions: P. falciparum in erythrocytes, SYBR Green DNA, 72 h; series mostly up to 12.8 µM
Procedure, shortened: as §1

[6] = system: CP247; assay: as above; conditions: P. falciparum in erythrocytes, SYBR Green DNA, 72 h; series mostly up to 12.8 µM
Procedure, shortened: as §1

[7] = system: CP260; assay: as above; conditions: P. falciparum in erythrocytes, SYBR Green DNA, 72 h; series mostly up to 12.8 µM
Procedure, shortened: as §1

[8] = system: CP265; assay: as above; conditions: P. falciparum in erythrocytes, SYBR Green DNA, 72 h; series mostly up to 12.8 µM
Procedure, shortened: as §1

[9] = system: CP269; assay: as above; conditions: P. falciparum in erythrocytes, SYBR Green DNA, 72 h; series mostly up to 12.8 µM
Procedure, shortened: as §1

[10] = system: CP291; assay: as above; conditions: P. falciparum in erythrocytes, SYBR Green DNA, 72 h; series mostly up to 12.8 µM
Procedure, shortened: as §1

[11] = system: CP305; assay: as above; conditions: P. falciparum in erythrocytes, SYBR Green DNA, 72 h; series mostly up to 12.8 µM
Procedure, shortened: as §1

[12] = system: CP325; assay: as above; conditions: P. falciparum in erythrocytes, SYBR Green DNA, 72 h; series mostly up to 12.8 µM
Procedure, shortened: as §1

[13] = system: DIV14; assay: as above; conditions: P. falciparum in erythrocytes, SYBR Green DNA, 72 h; series mostly up to 12.8 µM
Procedure, shortened: as §1

[14] = system: DIV30; assay: as above; conditions: P. falciparum in erythrocytes, SYBR Green DNA, 72 h; series mostly up to 12.8 µM
Procedure, shortened: as §1

[15] = system: ICS; assay: as above; conditions: P. falciparum in erythrocytes, SYBR Green DNA, 72 h; series mostly up to 12.8 µM
Procedure, shortened: as §1

[16] = system: P94_40; assay: as above; conditions: P. falciparum in erythrocytes, SYBR Green DNA, 72 h; series mostly up to 12.8 µM
Procedure, shortened: as §1

[17] = system: TAB165; assay: as above; conditions: P. falciparum in erythrocytes, SYBR Green DNA, 72 h; series mostly up to 12.8 µM
Procedure, shortened: as §1

[18] = biological target: Luciferin 4-monooxygenase (Photinus pyralis) (UniProt P08659); assay: Biochemical firefly luciferase enzyme assay for NPC (AID 624030);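 further: purified P. pyralis luciferase at 10 nM with luciferin and ATP substrate; nearly all actives have a fitted effect of over 70% in size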
Sequence of Luciferin 4-monooxygenase (Photinus pyralis) (P08659 whole entry, looked up): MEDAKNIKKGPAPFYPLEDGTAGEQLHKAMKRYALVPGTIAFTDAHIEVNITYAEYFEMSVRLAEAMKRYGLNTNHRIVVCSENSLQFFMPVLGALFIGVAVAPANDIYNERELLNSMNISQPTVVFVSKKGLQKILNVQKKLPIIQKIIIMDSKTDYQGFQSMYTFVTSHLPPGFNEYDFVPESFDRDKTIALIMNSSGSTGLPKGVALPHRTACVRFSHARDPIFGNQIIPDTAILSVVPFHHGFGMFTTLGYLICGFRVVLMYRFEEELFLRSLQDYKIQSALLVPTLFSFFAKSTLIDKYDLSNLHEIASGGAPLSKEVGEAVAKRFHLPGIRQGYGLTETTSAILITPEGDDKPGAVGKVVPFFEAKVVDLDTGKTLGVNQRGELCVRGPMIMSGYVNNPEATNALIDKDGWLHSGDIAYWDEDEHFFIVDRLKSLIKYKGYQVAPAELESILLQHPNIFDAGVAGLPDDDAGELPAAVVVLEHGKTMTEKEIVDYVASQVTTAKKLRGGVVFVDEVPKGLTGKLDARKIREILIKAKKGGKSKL
Procedure, shortened: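 Purified P. pyralis luciferase at 10 nM in 50 mM Tris Acetate (final), luminescence read within 5 minutes of enzyme addition to compounds. Activity normalised to PTC124 versus DMSO; concentration-response curves classed by r2, magnitude and activity.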

[19] = system: CP262; assay: qHTS profiling for inhibitors of Plasmodium falciparum proliferation (AID 504749); further: nearly all actives have a fitted effect of over 60% in size; conditions: P. falciparum in erythrocytes, SYBR Green DNA, 72 h; series mostly up to 12.8 µM
Procedure, shortened: as §1

[20] = system: CP329; assay: as above; conditions: P. falciparum in erythrocytes, SYBR Green DNA, 72 h; series mostly up to 12.8 µM
Procedure, shortened: as §1

Measured: Potency

CO[C@@H]1C[C@H](O[C@H]2[C@@H](C)[C@H](O[C@@H]3O[C@@H](C)C[C@@H](N(C)C)[C@@H]3OC(C)=O)[C@H](C)C[C@]3(CO3)C(=O)[C@H](C)[C@H](OC(C)=O)[C@H](C)[C@H](C)OC(=O)[C@@H]2C)O[C@H](C)[C@@H]1OC(C)=O
inactive: [1] | [2] | [3] | [4] | [5] | [6] | [7] | [8] | [9] | [10] | [11] | [12] | [13] | [14] | [15] | [16] | [17]

CC(=O)O[C@H]1C[C@@]2(C)[C@H](C[C@@H](O)[C@H]3[C@@]4(C)CC[C@@H](O)[C@@H](C)[C@H]4CC[C@@]32C)C1=C(CCC=C(C)C)C(=O)O
inactive: [18] | [1] | [2] | [3] | [4] | [5] | [6] | [7] | [19] | [8] | [9] | [10] | [11] | [12] | [20] | [13] | [14] | [16] | [17]

C[C@H](O)Cn1cnc2c1c(=O)n(C)c(=O)n2C
inactive: [18] | [1] | [2] | [3] | [4] | [5] | [6] | [7] | [19] | [8] | [9] | [10] | [11] | [12] | [20] | [13] | [14] | [15] | [16] | [17]

CC(=O)OCC(=O)[C@@]1(O)[C@H](C)C[C@@H]2[C@H]3CCC4=CC(=O)C=C[C@]4(C)[C@]3(F)[C@@H](O)C[C@@]21C
inactive: [1] | [3] | [4] | [5] | [6] | [7] | [19] | [8] | [9] | [10] | [11] | [12] | [20] | [13] | [14] | [15] | [16] | [17]

C[N+]12CCC(CC1)[C@@H](OC(=O)C(O)(c1ccccc1)c1ccccc1)C2
inactive: [18] | [1] | [3] | [5] | [6] | [7] | [19] | [8] | [9] | [12] | [20] | [15] | [16] | [17]

COc1ccc(OC)c([C@H](O)CNC(=O)CN)c1
inactive: [18] | [1] | [3] | [4] | [5] | [6] | [7] | [19] | [8] | [9] | [10] | [11] | [12] | [20] | [13] | [14] | [15] | [16] | [17]

CO[C@H]1[C@H](O[C@H]2O[C@@H](C)[C@@H](O[C@@H]3C[C@](C)(O)[C@H](O)[C@H](C)O3)[C@@H](N(C)C)[C@@H]2O)[C@@H](CC=O)C[C@@H](C)[C@@H](O[C@H]2CC[C@H](N(C)C)[C@H](C)O2)/C=C\C=C/C[C@@H](C)OC(=O)C[C@H]1O
inactive: [18] | [1] | [4] | [6] | [8] | [20] | [13] | [14] | [17]
